Our source for the composite z-score values is PubChem BioAssay.

The target in this experiment is Torsin-1A (Homo sapiens) (UniProt O14656). Briefly: torsin A binders from cell lysate, primary screen, small-molecule microarray, wild-type, 635/667 nm (AID 1149). Particulars: COS7 hTOR1A-WT lysate, 635 nm fluorescence, higher = more signal.
Torsin-1A (Homo sapiens), sequence (O14656 whole entry, looked up): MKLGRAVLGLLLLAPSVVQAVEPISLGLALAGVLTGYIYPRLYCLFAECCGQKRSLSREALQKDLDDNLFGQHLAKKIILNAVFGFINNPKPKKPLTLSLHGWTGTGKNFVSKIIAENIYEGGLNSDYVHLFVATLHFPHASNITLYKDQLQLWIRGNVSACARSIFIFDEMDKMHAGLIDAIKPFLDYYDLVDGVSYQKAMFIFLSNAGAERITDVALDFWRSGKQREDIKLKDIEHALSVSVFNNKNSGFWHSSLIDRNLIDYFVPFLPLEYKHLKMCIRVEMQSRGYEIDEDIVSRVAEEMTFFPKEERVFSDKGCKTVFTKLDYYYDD
Consider `CC(CCN1CCCc2nc(C)c(C)cc21)=NOC(C)CN1CCCCc2nc(C)c(C)cc21` (centres undefined), for which the composite z-score was -0.109. For `CCN1C(=O)[C@@H]2[C@H]3C(=CC[C@@H]2C1=O)C1(OCCCO1)[C@H]1O[C@H]1[C@H]3O` the value was 0.616; for `Cc1ccc(S(=O)(=O)N[C@@H]2COC(=O)[C@@H](C)COC(=O)CC=C[C@H]2C)cc1`, 0.399; for `COC(=O)C1=C(C)N(Cc2ccccc2)[C@]23O[C@](C(=O)OC)(C(=O)N2[C@@H]1c1ccccc1)C(C(=O)OC)=C3C(=O)OC`, 0.199. For `CC(C)CON=C1C[C@@H](O)[C@@H](O)[C@@H]2[C@@H]3C(=O)N(c4ccc(F)cc4F)C(=O)[C@@H]3CC[C@H]12` the value was 0.224; for `CCOC(=O)CCN1C(=O)[C@H]2[C@H]3[C@H](O)[C@H](O)CC(=NOCC(C)C)[C@H]3CC[C@H]2C1=O`, 0.47.

In turn, `CC(C)=CCCC(C)=CCON=C1C[C@@H](O)[C@@H](O)[C@@H]2[C@@H]3C(=O)N(C(C)(C)C)C(=O)[C@@H]3CC[C@H]12` registered a composite z-score of 0.366. For `C[C@H]1CC[C@H]2C(=O)O[C@H](COc3ccc(C(C)(C)C)cc3)CN2[C@@H]1c1ccc(Br)cc1` the value was 0.188. For `COC(=O)CC=C[C@@H](C)[C@@H](C=NO[C@@H]1O[C@H](COC(C)=O)[C@@H](OC(C)=O)[C@H](OC(C)=O)[C@H]1OC(C)=O)NS(=O)(=O)c1ccc(C)cc1` the value was 0.514; for `CCOC(=O)[C@H](CC(C)C)NC(=O)CCC1CC(OC(=O)NCc2cccc3ccccc23)CC2(CCCC(COC(=O)NCc3ccncc3)O2)O1` (some centres undefined), 0.126. For `CC(CCN1CCCc2nc(C)c(C)cc21)=NO[C@@H](C)c1cc(-c2c(C)cc(C)cc2C)no1` the value was 0.464; for `O=C1[C@H]2[C@H]3[C@H](O)[C@H](O)CC(=NO[C@@H]4O[C@H](CO)[C@@H](O)[C@H](O)[C@H]4O)[C@H]3CC[C@H]2C(=O)N1c1cccc(Oc2ccccc2)c1`, 0.625. `CCOC(=O)NN=C1C[C@@H](O)[C@@H](O)[C@@H]2[C@@H]3C(=O)N(c4ccc(F)cc4F)C(=O)[C@@H]3CC[C@@H]12` gave a composite z-score of 0.308. For `C[C@H]1CC[C@H]2C(=O)OC(CO)CN2[C@@H]1c1ccc(Br)cc1` (some centres undefined) the value was 0.21; for `Cn1c(=O)n2n(c1=O)[C@H]1[C@H](O)[C@@H]3O[C@@H]3C(=NOCc3ccccc3)[C@H]1CC2`, -0.223. For `O=c1n(-c2ccccc2)c(=O)n2n1CC[C@@H]1C(=NOCc3ccccc3)[C@H]3O[C@H]3[C@@H](O)[C@@H]12` the value was -0.614. The molecule `C[C@@H]1CC[C@H]2C(=O)O[C@@H](Cc3ccccc3)CN2[C@H]1c1ccc(Br)cc1` gave a composite z-score of 0.433. In turn, `CO[C@H]1COC(=O)[C@@H](C)COC(=O)[C@H](C)NC(=O)CC=C[C@H]1C` returned a composite z-score of 1.15. For `CO[C@H]1COC(=O)CC=C[C@H](C)[C@@H](OC)COC(=O)[C@@H](C)COC(=O)CC=C[C@@H]1C` the value was 2.79; for `COC(=O)CC=C[C@@H](C)[C@@H](C=NOCC[C@@H]1C=C[C@H](OC(C)=O)[C@@H](COC(C)=O)O1)NS(=O)(=O)c1ccc(C)cc1`, 1.14; for `CCOC(=O)CCN1C(=O)[C@H]2[C@H]3[C@H](O)[C@H](O)CC(=NNC(=O)OCc4ccccc4)[C@@H]3CC[C@H]2C1=O`, 0.701. For `CC(C)=CCCC(C)=CCON=C1C[C@@H](O)[C@@H](O)[C@@H]2[C@@H]3C(=O)N(Cc4ccccc4)C(=O)[C@@H]3CC[C@@H]12` the value was 0.925. In turn, `C[C@@H](ON=C1[C@H]2CCn3c(=O)n(-c4ccccc4)c(=O)n3[C@H]2[C@H](O)[C@@H]2O[C@H]12)c1cn([C@@H]2COC[C@H]2O)nn1` displayed a composite z-score of 0.436. For `COc1cc(O)c(C(=O)C=Cc2ccc3c(c2)OCO3)c(OC)c1` the value was -0.404; for `COC(=O)CC=C[C@@H](C)[C@@H](C=NO[C@H](C)c1cn([C@H](CO)Cc2ccccc2)nn1)NS(=O)(=O)c1ccc(C)cc1`, 0.708; for `COc1ccc(O[C@H]2C=C[C@@H](c3ccccc3)O[C@@H]2COC(=O)CCC(C)=NO[C@@H]2O[C@H](COC(C)=O)[C@@H](OC(C)=O)[C@H](OC(C)=O)[C@H]2OC(C)=O)cc1`, 0.495. For `CCOC(=O)NN=C1C[C@@H](O)[C@@H](O)[C@@H]2[C@@H]3C(=O)N(Cc4ccc5c(c4)OCO5)C(=O)[C@@H]3CC[C@H]12` the value was -0.566; for `CCOC(=O)[C@H](CC(C)C)NC(=O)CCC1CC(OC(=O)NCc2cccc3ccccc23)CC2(CCCC(COC(=O)NCCC(C)C)O2)O1` (some centres undefined), -0.0418; for `CC(C)=CCCC(C)=CCON=C1C[C@@H](O)[C@@H](O)[C@@H]2[C@@H]3C(=O)N(C[C@@H]4CCCO4)C(=O)[C@@H]3CC[C@H]12`, 1.4.
